Test results reported in PubChem BioAssay (NCI).
About 83,000 compounds went through this panel and 20% of them were active in at least one assay; those are over-represented in the sample as a whole.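 Cells were grown in 96-well plates and exposed to the test compound at a single concentration for 48 hours; results are reported as percent growth, with values below 10 considered active.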 Activity calls are given as the source filed them.

Legend:
Experiment in all cases: NCI-60 one-dose screen, 48 h (100 = growth as untreated, 0 = no growth, -100 = all killed)
Details in all cases: 10 µM unless noted
SR leukemia = system: SR leukemia
RPMI-8226 leukemia = system: RPMI-8226 leukemia
OVCAR-8 ovarian = system: OVCAR-8 ovarian
OVCAR-5 ovarian = system: OVCAR-5 ovarian
OVCAR-4 ovarian = system: OVCAR-4 ovarian
SK-OV-3 ovarian = system: SK-OV-3 ovarian
IGROV1 ovarian = system: IGROV1 ovarian
OVCAR-3 ovarian = system: OVCAR-3 ovarian
HS 578T breast = system: HS 578T breast
NCI/ADR-RES ovarian = system: NCI/ADR-RES ovarian
T-47D breast = system: T-47D breast
BT-549 breast = system: BT-549 breast
MDA-MB-435 melanoma = system: MDA-MB-435 melanoma
SW-620 colon = system: SW-620 colon
MCF7 breast = system: MCF7 breast
HCT-116 colon = system: HCT-116 colon
HCC-2998 colon = system: HCC-2998 colon
KM12 colon = system: KM12 colon

Measured: growth

COc1cc(/C=C2/Oc3cc4occc4c(OC)c3C2=O)ccc1OCC(=O)Nc1ccncc1
inactive: SR leukemia 102% | RPMI-8226 leukemia 91.4% | OVCAR-8 ovarian 104% | OVCAR-5 ovarian 113% | OVCAR-4 ovarian 111% | SK-OV-3 ovarian 93.1% | IGROV1 ovarian 96.3% | OVCAR-3 ovarian 99.8% | HS 578T breast 95.1% | NCI/ADR-RES ovarian 107% | T-47D breast 108% | BT-549 breast 93.9% | MDA-MB-435 melanoma 112% | SW-620 colon 103% | MCF7 breast 94.3% | HCT-116 colon 95.3% | HCC-2998 colon 110% | KM12 colon 97.1%

COc1ccc(-c2coc3c(CO)c(O)ccc3c2=O)cc1
inactive: SR leukemia 25.5% | RPMI-8226 leukemia 36.6% | OVCAR-8 ovarian 73.6% | OVCAR-5 ovarian 102% | OVCAR-4 ovarian 75.6% | SK-OV-3 ovarian 84.7% | IGROV1 ovarian 61.2% | HS 578T breast 57.2% | NCI/ADR-RES ovarian 86.3% | T-47D breast 61.8% | BT-549 breast 14.2% | MDA-MB-435 melanoma 60.2% | SW-620 colon 83.5% | MCF7 breast 40.8% | HCT-116 colon 19.3% | HCC-2998 colon 29.6% | KM12 colon 60.4%
active: OVCAR-3 ovarian 9.94%

CCCCCCCCCCCCCCCCCCNCc1ccc(Cl)cc1
inactive: BT-549 breast 38.5%
active: SR leukemia -30.1% | RPMI-8226 leukemia -53.9% | OVCAR-8 ovarian -62.7% | OVCAR-5 ovarian -59.5% | OVCAR-4 ovarian -69.1% | SK-OV-3 ovarian -33.1% | IGROV1 ovarian -64.6% | OVCAR-3 ovarian -87.9% | HS 578T breast -48.7% | NCI/ADR-RES ovarian -64.6% | T-47D breast 9.34% | MDA-MB-435 melanoma -80.3% | SW-620 colon -75.8% | MCF7 breast -71.2% | HCT-116 colon -74.5% | HCC-2998 colon -82.8% | KM12 colon -77.2%

CCN(CC)CCNC(=O)c1c(C)[nH]c(/C=C2\C(=O)Nc3cc(NC(=O)NC(=O)c4ccc(OC)cc4F)ccc32)c1C
inactive: SR leukemia 10.6% | RPMI-8226 leukemia 75.7% | OVCAR-8 ovarian 34% | OVCAR-5 ovarian 120% | OVCAR-4 ovarian 111% | SK-OV-3 ovarian 129% | IGROV1 ovarian 98.5% | OVCAR-3 ovarian 111% | HS 578T breast 84.4% | NCI/ADR-RES ovarian 88.3% | T-47D breast 104% | BT-549 breast 104% | MDA-MB-435 melanoma 110% | SW-620 colon 94.9% | MCF7 breast 58.3% | HCT-116 colon 64.7% | HCC-2998 colon 100% | KM12 colon 51.5%

O=C1COc2ccccc2C(=O)N1CCCCN1CCCCC1
inactive: SR leukemia 90.1% | RPMI-8226 leukemia 70.9% | OVCAR-8 ovarian 94.2% | OVCAR-5 ovarian 95.9% | OVCAR-4 ovarian 95% | SK-OV-3 ovarian 80.4% | IGROV1 ovarian 92% | OVCAR-3 ovarian 110% | HS 578T breast 102% | NCI/ADR-RES ovarian 98.8% | T-47D breast 51.3% | BT-549 breast 78.7% | MDA-MB-435 melanoma 104% | SW-620 colon 84.6% | MCF7 breast 79.6% | HCT-116 colon 57.8% | HCC-2998 colon 109% | KM12 colon 90.2%

COc1cc(Br)c(-c2nc(-c3ccccc3)c(-c3ccccc3)n2Cc2ccccc2)cc1OC
inactive: SR leukemia 47.3% | RPMI-8226 leukemia 40.8% | OVCAR-8 ovarian 55% | OVCAR-5 ovarian 77.1% | OVCAR-4 ovarian 48.6% | SK-OV-3 ovarian 39.5% | IGROV1 ovarian 49.4% | OVCAR-3 ovarian 68.6% | HS 578T breast 88.7% | NCI/ADR-RES ovarian 48.9% | T-47D breast 35.8% | BT-549 breast 75.9% | MDA-MB-435 melanoma 59.8% | SW-620 colon 73.4% | MCF7 breast 38.3% | HCT-116 colon 30.3% | HCC-2998 colon 67.9% | KM12 colon 49.6%

O=C(O)c1ccc(-c2nn(-c3ccc(C(=O)O)cc3)cc2/C=N/Nc2c(F)c(F)cc(F)c2F)cc1
inactive: SR leukemia 94% | RPMI-8226 leukemia 103% | OVCAR-8 ovarian 108% | OVCAR-5 ovarian 101% | OVCAR-4 ovarian 111% | SK-OV-3 ovarian 97.9% | IGROV1 ovarian 108% | OVCAR-3 ovarian 104% | HS 578T breast 112% | NCI/ADR-RES ovarian 105% | T-47D breast 95% | BT-549 breast 120% | MDA-MB-435 melanoma 107% | SW-620 colon 110% | MCF7 breast 95.7% | HCT-116 colon 100% | HCC-2998 colon 100% | KM12 colon 100%
